From PubChem BioAssay (EPA / NIEHS)
Where “and” joins values, the source holds several entries; their conditions need not be identical. Equal values may be shown once. Some compounds were tested as several samples or in several runs, with calls that do not always agree. Calls of active or inactive are those of the source. The calls were made as follows: active = hit-call score of the fitted dose curve at least 0.9, where 1 is the maximum; inactive = score below 0.9.

What was measured:
Conditions in all cases: mRNA level, 48 h; actives raise or lower the signal
[1] = read-out: Forkhead box O3 (FOXO3), FOXO3 (gene 2309); assay: LTEA_HepaRG_FOXO3: Life Technologies and Expression Analysis (LTEA) Assay for Forkhead box O3 (FOXO3) using HepaRG (AID 2283459)
Method: (§1) LTEA_HepaRG is a cell based, multiplexed-readout assay that uses HepaRG, a human liver cell line, with measurements taken at 48 hours after chemical dosing on a 96-well plate.LTEA_HepaRG_FOXO3 is one of 102 assay component(s) measured in the LTEA HepaRG cell culture assay. It is a marker of Cell proliferation, survival, death.Data from the assay component LTEA_HepaRG_FOXO3 was analyzed into 1 endpoint. This assay endpoint, LTEA_HepaRG_FOXO3, was analyzed with bidirectional fitting relative to DMSO as the negative control and baseline of activity. Using a type of inducible reporter, measures of mRNA induction for gain or loss-of-signal activity can be used to understand regulation of transcription factor activity. To generalize the intended target to other relatable targets, this assay endpoint is annotated to the dna binding intended target family, where the subfamily is forkhead box protein.
(§2) A total of 1060 chemcials from the ToxCast library were tested in eight-point concentration-response experiments. Cell culture and cytotoxicity assays were conducted at Thermo Fisher Scientific's Custom Services facility (Madison, WI). A single lot of human HepaRG cells (Thermo Fisher Scientific, Frederick, MD) was used for the cell culture experiments. 96-well format collagen type I coated plates of human HepaRG cells were prepared using established methods. Briefly, cryopreserved HepaRG cells were thawed, plated at a density of approximately 100,000 cells/well in HepaRG Thaw, Plate, and General Purpose media (HPRG770, Thermo Fisher Scientific), and incubated for 48 hours. 0.5% DMSO was selected as vehicle control to balance the requisite need of DMSO in HepaRG cultures to maintain differentiation (for example, baseline metabolism, proportions of hepatocytes vs. cholangiocytes), while enabling further hepatic receptor pathway activation (for example, PXR and CAR) in response to chemical exposure. 48 hours after plating, the culture medium was replaced with HepaRG Serum-Free Incudtion Media. Cells were exposed to each test chemical in duplicate and maintained in CO2 incubators for another 48 hours. Chemical plates were thawed to room temperature and 200x concentrations of treatment groups were prepared. 8-point conentration-reponse curves were made with the highest exposure at 100 uM, followed by half-log dilutions, all in 0.5% DMSO. Each test plate contained variouse controls, induction positive controls (1mM phenobarbital), cytotoxicity positive controls ([…] aflatoxin B1), vehicle controls (0.5% DMSO), and total lysis controls (0.5% DMSO). Cell morphology images were taken using an Essen IncuCyte FLR automated microscope, with six 96-well plates imaged in about 24 minutes. Images were captured and exported and JPEG files. Spent culture media was transfered to black-well plates for the LDH assay, and remaining media was sorted at -80 C for later use. Cells were treated with RLT buffer and frozen until shipped for gene expression analysis. Total RNA was isolated from the cell suspension in 75 uL of Buffer RLT (Qiagen, Germantown, MD 20874) by Quintiles/Expression Analysis (Durham, NC) using a custom isolation procedure. Total RNA from each plate well was transferred to a preamplification plate. Fluidigm's 96.96 Dynamic ArrayTM (Fluidigm, Amsterdam, the Netherlands) technology was used for gene expression analyses by quantitative reverse transcription polymerase chain reaction (qRT-PCR, performed by Quintiles/Expression Analysis, Durham, NC)89. Standard TaqManTM Assays (Applied Biosystems/ThermoFisher Scientific, Foster City, CA) were used to assess the expression of 93 genes selected based on their selectivity and sensitivity to important hepatic receptors known to be modulated by environmental chemicals; importance in human hepatocyte functionality; and hepatotoxicity. […]

[2] = read-out: ABC Transporter (ABCB1), ABCB1 (gene 5243); assay: LTEA_HepaRG_ABCB1: Life Technologies and Expression Analysis (LTEA) Assay for ABC Transporter (ABCB1) using HepaRG (AID 2283460)
Method in brief: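 Expression of ABCB1 was quantified by qRT-PCR against three housekeeping genes after human HepaRG cultures received test chemicals for 48 hours. Concentrations spanned eight half-log steps topping at 100 uM in 0.5% DMSO; gain or loss of signal was fitted relative to vehicle.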

[3] = read-out: growth arrest and DNA damage 45 (GADD45B), GADD45B (gene 4616); assay: LTEA_HepaRG_GADD45B: Life Technologies and Expression Analysis (LTEA) Assay for growth arrest and DNA damage 45 (GADD45B) using HepaRG (AID 2283461)
Method: as §1, with “plate.LTEA_HepaRG_GADD45B” for “plate.LTEA_HepaRG_FOXO3”, “LTEA_HepaRG_GADD45B” for “LTEA_HepaRG_FOXO3”, “LTEA_HepaRG_GADD45B,” for “LTEA_HepaRG_FOXO3,”, “mutagenicity response” for “dna binding”, “Cell proliferation, survival, death.” for “forkhead box protein.”
as §2

[4] = read-out: ABC Transporter (ABCC3), ABCC3 (gene 8714); assay: LTEA_HepaRG_ABCC3: Life Technologies and Expression Analysis (LTEA) Assay for ABC Transporter (ABCC3) using HepaRG (AID 2283462)
Method in brief: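 HepaRG cells in serum-free induction medium were exposed for 48 h in duplicate to 8-point half-log concentrations topping at 100 uM in 0.5% DMSO. ABCC3 mRNA was measured by qRT-PCR normalized to ACTB, GAPDH and POLR2A, with bidirectional fitting versus DMSO.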

[5] = read-out: ABC Transporter (ABCB11), ABCB11 (gene 8647); assay: LTEA_HepaRG_ABCB11: Life Technologies and Expression Analysis (LTEA) Assay for ABC Transporter (ABCB11) using HepaRG (AID 2283463)
Method in brief: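 ABCB11 transcript levels are read by Fluidigm TaqMan qRT-PCR after 48 h chemical treatment of human HepaRG cells. Concentrations span 100 uM downward in half-log steps with 0.5% DMSO; gain or loss is fitted against DMSO controls.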

[6] = read-out: ABC Transporter (ABCC2), ABCC2 (gene 1244); assay: LTEA_HepaRG_ABCC2: Life Technologies and Expression Analysis (LTEA) Assay for ABC Transporter (ABCC2) using HepaRG (AID 2283464)
Method in brief: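 HepaRG cells were plated 48 h, switched to serum-free induction medium, then exposed in duplicate for 48 h to 8 concentrations (top 100 uM, half-log steps, 0.5% DMSO). ABCC2 mRNA was measured by qRT-PCR normalized to ACTB/GAPDH/POLR2A; bidirectional fitting versus DMSO.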

[7] = read-out: Broad substrate specificity ATP-binding cassette transporter ABCG2 (Homo sapiens) (UniProt Q9UNQ0); assay: LTEA_HepaRG_ABCG2: Life Technologies and Expression Analysis (LTEA) Assay for ABC Transporter (ABCG2) using HepaRG (AID 2283465)
Method in brief: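 Read-out is ABCG2 mRNA induction or loss quantified by qRT-PCR after 48 h chemical treatment of human HepaRG cells, normalized to three housekeeping genes. Concentrations reached 100 uM top in half-log steps; fitting was bidirectional against 0.5% DMSO.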

[8] = read-out: ATP-citrate lyase (ACLY), ACLY (gene 47); assay: LTEA_HepaRG_ACLY: Life Technologies and Expression Analysis (LTEA) Assay for ATP-citrate lyase (ACLY) using HepaRG (AID 2283466)
Method in brief: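 HepaRG, 48 h exposure, 8-pt half-log dilutions (top 100 uM), 0.5% DMSO. Readout: ACLY mRNA, TaqMan qRT-PCR, housekeeping-normalized (ACTB/GAPDH/POLR2A). Bidirectional curve fit vs DMSO.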

[9] = read-out: Peroxisomal acyl-coenzyme A oxidase 1 (ACOX1) gene, ACOX1 (gene 51); assay: LTEA_HepaRG_ACOX1: Life Technologies and Expression Analysis (LTEA) Assay for Peroxisomal acyl-coenzyme A oxidase 1 (ACOX1) gene using HepaRG (AID 2283467)
Method in brief: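 Measured by qRT-PCR against three housekeeping genes: ACOX1 transcript change in human HepaRG cells after 48 h dosing. Concentrations ran up to 100 uM in half-log steps. Curves were fitted bidirectionally relative to 0.5% DMSO.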

[10] = read-out: Alkaline Phosphatase, Placental (ALPP) gene, ALPP (gene 250); assay: LTEA_HepaRG_ALPP: Life Technologies and Expression Analysis (LTEA) Assay for Alkaline Phosphatase, Placental (ALPP) gene using HepaRG (AID 2283468)
Method in brief: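 Differentiated human HepaRG cells were plated and cultured 48 h, then exposed in duplicate for 48 h in serum-free induction medium to eight half-log concentrations from 100 uM in 0.5% DMSO. ALPP mRNA was measured by TaqMan qRT-PCR, normalized to ACTB, GAPDH, POLR2A.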

Measured: AC50

Sequence of Broad substrate specificity ATP-binding cassette transporter ABCG2 (Homo sapiens) (Q9UNQ0 whole entry, looked up): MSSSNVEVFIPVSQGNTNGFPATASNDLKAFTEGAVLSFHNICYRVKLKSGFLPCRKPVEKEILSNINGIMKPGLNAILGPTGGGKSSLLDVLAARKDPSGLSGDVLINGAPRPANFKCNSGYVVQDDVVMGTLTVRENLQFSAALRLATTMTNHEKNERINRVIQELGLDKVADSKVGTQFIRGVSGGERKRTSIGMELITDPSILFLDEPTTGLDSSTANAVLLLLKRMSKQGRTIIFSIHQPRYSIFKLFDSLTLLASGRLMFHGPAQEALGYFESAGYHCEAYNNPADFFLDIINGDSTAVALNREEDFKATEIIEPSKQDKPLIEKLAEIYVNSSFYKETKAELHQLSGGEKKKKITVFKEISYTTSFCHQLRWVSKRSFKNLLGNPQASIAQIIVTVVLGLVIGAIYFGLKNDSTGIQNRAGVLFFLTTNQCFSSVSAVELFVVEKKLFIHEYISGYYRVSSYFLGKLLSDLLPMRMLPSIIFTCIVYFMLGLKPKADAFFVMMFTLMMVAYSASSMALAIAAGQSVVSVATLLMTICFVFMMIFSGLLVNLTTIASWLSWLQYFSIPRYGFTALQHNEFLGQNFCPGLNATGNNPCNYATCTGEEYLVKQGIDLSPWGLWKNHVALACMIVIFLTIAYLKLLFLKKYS

C[C@]12CC[C@@H]3c4ccc(O)cc4CC[C@H]3[C@@H]1CC[C@@H]2O
inactive: [1] | [3] | [4] | [8] | [9] | [10]
active: [2] 6.57 µM | [5] 50 µM | [6] 41.2 µM | [7] 3.03 µM

CCCCOCCOCCO
inactive: [1] | [2] | [3] | [4] | [5] | [6] | [7] | [8] | [9] | [10]

C#C[C@]1(O)CC[C@H]2[C@@H]3CCc4cc(O)ccc4[C@H]3CC[C@@]21C
inactive: [1] | [2] | [3] | [4] | [5] | [6] | [7] | [8] | [9] | [10]

O=C(c1ccc(OCCN2CCCCC2)cc1)c1c(-c2ccc(O)cc2)sc2cc(O)ccc12
inactive: [1] | [7] | [8] | [10]
active: [2] 72.7 µM | [3] 92.8 µM | [4] 50 µM | [5] 7.18 µM | [6] 84.8 µM | [9] 68.6 µM

CC/C(=C(\c1ccccc1)c1ccc(OCCN(C)C)cc1)c1ccccc1
active: [1] 66.8 µM | [2] 76.5 µM and 77.8 µM | [3] 79.1 µM and 16.7 µM | [4] 11.2 µM and 23 µM | [5] 26.4 µM and 25.1 µM | [6] 82.5 µM and 93.4 µM | [9] 45.8 µM | [10] 21.5 µM and 23.7 µM
inactive: [1] | [7] | [8] | [9]

C=C(C)C(N)=O
inactive: [1] | [2] | [3] | [4] | [5] | [6] | [7] | [8] | [9] | [10]

COC(=O)c1ccc(C(=O)OC)cc1
inactive: [1] | [2] | [3] | [4] | [5] | [6] | [7] | [8] | [9] | [10]
